Results taken from PubChem BioAssay.

Experiments:
[1] = NFkB reporter suppression in cystic fibrosis bronchial cells – cell-based, uHTS hits, panel, cytotoxicity readout, dose response (AID 624344); conditions: CF bronchial epithelial cells, PAF-induced NFkB reporter inhibition, with PAF, run 1; at 79 µM (top of the series) unless noted
[2] = as above; conditions: CF bronchial epithelial cells, PAF-induced NFkB reporter inhibition, with PAF, run 2; at 79 µM (top of the series) unless noted

SMILES | inhibition [1] | inhibition [2]
CC(=O)c1ccc(-n2c(C)c(C(C)=O)c3cc(O)ccc32)cc1 | 56.2% | 74.6%
CCC(=O)c1ccc(O)c(CC=C(C)C)c1 | 114% | 97.8%
CCN1CCN(Cc2ccc(NC(=O)c3ccc(C)c(NC(=O)c4cccc5[nH]ccc45)c3)cc2C(F)(F)F)CC1 | 84.6% | 77.6%
Cc1cccc(C(=O)N2[C@@H](C(C)C)COc3cc(Br)ccc3S2(=O)=O)c1 | 102% | 93.6%
O=C(c1cncc(Br)c1)N1CCc2ccccc2C1 | 92.5% | 80.2%
COc1ccc2cc3c(N)nn(C(=O)c4ccccc4[N+](=O)[O-])c3nc2c1 | 101% | 111%
CCC1(O)CC2CN(CCc3c([nH]c4ccccc34)C(C(=O)OC)(c3cc4c(cc3OC)N(C=O)C3C(O)(C(=O)OC)C(OC(C)=O)C5(CC)C=CCN6CCC43C65)C2)C1 (configuration not stated) | 107% | 78.2%
O=C(c1[nH]c(C(F)(F)F)nc1-c1ccccc1)N1CCN(c2c(Cl)cncc2Cl)CC1 | 103% | 96.2%
COc1ccc(-n2c(C)c(C(C)=O)c3cc(O)ccc32)cc1 | 117% | 95.2%
CC(C)C[C@@H](CN1CCCC1CN1C(=S)NC[C@@H]1Cc1ccc(O)cc1)N1C[C@H](Cc2ccc(O)cc2)N(CC2CCCCC2)C1=S (some centres not stated) | 102% | 107%
COc1ccc(S(=O)(=O)N2c3cc(C)ccc3OCC2C(C)(C)C)cc1 (configuration not stated) | 103% | 81.9%
CCCCCCc1cc2cc(C(=O)Nc3ccccc3OC)c(=O)oc2cc1O | 2.45% | 66.2%
O=S(=O)(c1ccc(Br)cc1)c1cnc2ccccc2n1 | 100% | 106%
CC(=O)c1ccc(NC(=O)Nc2ccc3c(c2)N(C)C(=O)CS3)cc1 | 98.3% | 106% [at 19.8 µM]
Cc1nc2c(O)c3c(c(O)c2nc1C)C1C=CC3CC1 | 114% | 103%
CCOC(=O)C1=C(C)Nc2ccccc2N=C1NC(=O)c1oc2ccccc2c1COC | 90.5% | 101%
COc1ccc(-c2cc(=O)oc3cc(OC(=O)C4CCCCC4)ccc23)cc1 | 110% | 101%
CCN1CCN(Cc2ccc(NC(=O)c3ccc(C)c(NC(=O)c4ccc5n[nH]nc5c4)c3)cc2C(F)(F)F)CC1 | 101% | 111%
CCCCNc1c(-c2cccc(-c3ccc(OC)cc3)c2)nc2ccc(C)cn12 | 98.7% | 107%
C=C1C(=O)O[C@@H]2[C@H]3O[C@]3(C)CC/C=C(\C)CC[C@@H]12 | 101% | 99.4%
Cc1cnc(NC(=O)CCCc2nc3ccccc3s2)s1 | 101% | 114%
COc1ccc(-c2cn[nH]c2-c2ccc(OCc3ccccc3F)cc2O)cc1OC | 113% | 98.3%

SMILES | inhibition [1] | inhibition [2]
Cc1nnc(SCC(=O)N2CCC(c3noc4ccc(F)cc34)CC2)s1 | 101% | 112%
O=[N+]([O-])c1ccc(O)c(C2CCCCC2)c1 | 117% | 103%
O=C(CCS(=O)(=O)c1ccccc1)N(CCCN1CCOCC1)c1nc2c(F)cccc2s1 | 97.5% | 95.9%
CCOc1cccc(-c2nnc3sc(C4CCCCC4)nn23)c1 | 102% | 116%
COc1ccc(-c2cnc3c(NC=O)cc(-c4ccc(C(=O)N5CCOCC5)cc4)cn23)cc1OC | 106% | 99%
CC(C)OC(=O)c1cccc(C(=O)Nc2cccc(NC(=O)c3cccc(C(=O)OC(C)C)n3)n2)n1 | 103% [at 9.88 µM] | 109% [at 19.8 µM]
O=C(NCCCSc1ccccc1)c1cc(Cl)ccc1O | 106% | 117%
CCOC(=O)C1(C(=O)OCC)COC(=O)C1CN1Cc2cc3ccccc3nc2C1 (configuration not stated) | 65.1% | 65.6%
COc1ccc(C2CNC(=O)C2)cc1OC1CCCC1 (configuration not stated) | 84.8% | 81.6%
Cc1nn(-c2ccccc2)c(N2CCCC2)c1/C=N/NC(=O)c1cc(-c2ccccc2)nc2ccccc12 | 104% | 80%
Cc1ccc(C(=O)c2cncc(Br)c2)cc1 | 86.5% | 93.4%
O=C(N/N=C/c1ccccc1)c1[nH]c2ccc(Br)cc2c1-c1ccccc1 | 76.6% | 79.5%
O=C(COc1ccc(Cl)cc1)Nc1ncc([N+](=O)[O-])s1 | 115% | 83.3%
Cn1c(N2CCN(C(c3ccccc3)c3ccccc3)CC2)nc2c1c(=O)[nH]c(=O)n2C | 108% | 104%
CC(C)Cc1nc2oc3c(NCC4CCCO4)ncnc3c2c2c1CCC2 (configuration not stated) | 101% | 98.5%
CCc1cc2c(Sc3nc4ccccc4s3)ncnc2s1 | 114% | 98.3%
Cc1ccc2nc(SCC(=O)Nc3cc(C(F)(F)F)ccc3N3CCOCC3)[nH]c2c1 | 81.3% | 48.5%
COc1ccc(N(CCCN2C(=O)c3cccc4cccc(c34)C2=O)C(=O)c2ccncc2)cc1 | 5.78% | 45.8%
CC(C)(C)OC(=O)NCCCCCNC(=O)c1nc[nH]c1C(=O)NCC(=O)OCc1ccccc1 | 111% | 101%
C=CC[C@@H](CC(=O)N(CCO)Cc1ccccc1)C(=O)NC[C@H](OC(=O)[C@@H](CC=C)Cc1ccc(F)cc1)c1ccccc1 | 110% | 102%
COc1cccc2c(SCC(=O)N/N=C/c3ccccc3)cc(C)nc12 | 104% | 106%
Cc1ccc(C(=O)Nc2cccc(C(F)(F)F)c2)cc1NC(=O)c1cnnc2ccccc12 | 105% | 88.8%

SMILES | inhibition [1] | inhibition [2]
CC(C)(CO)CNc1ccn2nccc2n1 | 114% | 99.8%
CN(Cc1ccccc1)c1ncnc(N)c1[N+](=O)[O-] | 115% | 102%
COc1ccc(Nc2nc(-c3cccs3)nc3ccccc23)cc1S(=O)(=O)N1CCOCC1 | 104% | 102%
CN(C)CCCN(C(=O)CCSc1ccccc1)c1nc2cc3c(cc2s1)OCO3 | 106% | 116%
CC1Cc2ccccc2N1c1ncnc2nc[nH]c12 (configuration not stated) | 114% | 106%
Fc1ccc(-n2cc(-c3ccccc3)c3c(N4CCOCC4)ncnc32)cc1 | 110% | 102%
COc1ccc(OC)c(-c2nnc3n2N=C(c2ccc(OC)c(OC4CCCC4)c2)CS3)c1 | 103% | 110%
CCOC(=O)c1c(C)[nH]c(C(=O)N/N=C/c2ccc(Br)cc2)c1C | 89.5% | 83.1%
Cc1c(C(=O)OC2CCCC2)[nH]c2c1C(=O)CC(c1ccco1)C2 (configuration not stated) | 29% | 115%
CC(C)C[C@@H](CN1CCCC1CN1C(=S)NC[C@@H]1Cc1ccc(O)cc1)N1C[C@H](Cc2ccc(O)cc2)N(CCc2ccccc2)C1=S (some centres not stated) | 112% | 101%
Cc1cc(C)cc(NS(=O)(=O)c2ccc(-c3cnc(C4CC4)o3)cc2)c1 | 110% | 106%
Cc1ccc2[nH]cc(C(=O)CCl)c2c1 | 60.6% | 72%
O=C(CCC1COc2ccccc2O1)Nc1ccc(Cl)cn1 (configuration not stated) | 104% | 112%
CCCCN(CCCC)c1ncnc2nc[nH]c12 | 102% | 118%
CNC(=O)COC(=O)c1ccccc1C(=O)c1ccc(Cl)c([N+](=O)[O-])c1 | 103% | 102%
COc1ccc(-c2cc(=O)oc3cc(OC(=O)C4CCCCC4)c(Cl)cc23)cc1 | 117% | 102%
CCC(CO)Oc1cc(NCc2ccc(Cl)cc2Cl)c2ncn(C(C)C)c2c1 (configuration not stated) | 105% | 109%
O=c1cc(-c2ccccc2Cl)oc2c([N+](=O)[O-])c(O)cc(O)c12 | 101% | 109%
Cc1ccc(Cl)cc1-c1cc(C(=O)NCc2cc(C(F)(F)F)cc(C(F)(F)F)c2)[nH]n1 | 84.9% | 96.5%
O=C(COC(=O)c1ccc2[nH]c3c(c2c1)CCCC3)Nc1ccccc1Cl | 65.7% | 69.7%
CCOc1ccc(NCc2cc3c(C(C)(C)C)nn(-c4ccccc4)c3[nH]c2=O)cc1 | 101% | 109%
C=C1C(=O)C23C(O)C1CCC2C12COC3(O)C(O)C1C(C)(C)CCC2O (configuration not stated) | 87.7% | 76.9%

SMILES | inhibition [1] | inhibition [2]
Cc1ccccc1C(=O)N1CCN(c2ccc(NC(=O)c3cccc(OC(C)C)c3)cc2)CC1 | 89.1% | 86.4%
COc1ccc(-c2csc(NC3OC(=O)c4c3ccc(OC)c4OC)n2)cc1OC (configuration not stated) | 109% | 100%
CN(C)CCCN(C(=O)CCOc1ccccc1)c1nc2c(F)cccc2s1 | 99.3% | 99.1%
CN1CCC(OC(=O)c2cc3cc(Cl)cc(Cl)c3oc2=O)CC1 | 108% | 97.8%
Fc1cccc(Cl)c1/C=N/Nc1c(Cl)cncc1Cl | 101% | 104%
O=c1c(O)c(-c2ccccc2)oc2cc(O)cc(O)c12 | 103% | 106%
O=C(CCl)N(Cc1cc(=O)[nH]c2ccccc12)c1ccccc1 | 68.3% | 83.6%
O=C1Cc2c([nH]c3ccc(Br)cc23)-c2ccccc2N1 | 94.6% | 80.1%
O=C(NCCCSc1ccccc1)c1cc(Br)ccc1O | 110% | 103%
C=C1C(=O)[C@]23C[C@H]1CC[C@H]2[C@]1(C)[C@@H](OC(C)=O)CC[C@@](C)(C(=O)O)[C@H]1C[C@@H]3O | 97.6% | 94%
CC(=O)OCCN1c2ccccc2Sc2cnccc21 | 105% | 109%
COc1cc(NC(=O)c2csc(-c3ccncc3)n2)cc(C(=O)Nc2cccc(C(F)(F)F)c2)c1 | 102% | 105%
CN(c1cccc(Cl)c1)S(=O)(=O)c1cccc(C(=O)Nc2nc3ccccc3[nH]2)c1 | 102% | 99.5%
COc1ccc(CNc2nn3c(-c4cccc(C(=O)N(C)C)c4)cnc3s2)cc1 | 113% | 104%
Cc1ccccc1S(=O)(=O)Cc1ccc(C(=O)N2CCN(c3cccc(C)c3C)CC2)o1 | 103% | 114%
O=C1NC(c2cccc3ccccc23)Nc2ccc(Cl)cc21 (configuration not stated) | 61.5% | 99.9%
CCCC1/C(=N/O)CC(c2ccccc2)NC1c1ccccc1 (configuration not stated) | 106% | 98.7%
COc1ccc(CN2C[C@H]3CCCN3c3cc(Br)ccc3S2(=O)=O)cc1 | 74.6% | 92.2%
Cc1nn(-c2cccc(Cl)c2)c2nc(C(F)(F)F)[nH]c(=O)c12 | 96% | 79.8%
CN(c1ncnc(N)c1[N+](=O)[O-])C1CCS(=O)(=O)C1 (configuration not stated) | 96.8% | 104%
